In PubChem BioAssay (EPA / NIEHS):
Inconclusive results are not listed. Activity calls are given as the source filed them. The calls were made as follows, unless noted: active = hit-call score of the fitted dose curve at least 0.9, where 1 is the maximum; inconclusive = response in the unintended direction; inactive = score below 0.9.

Columns and labels:
[1] = ATG_ERE_CIS: Attagene CIS-FACTORIAL HepG2 Assay for Estrogen Response Element (ERE) (AID 2282940; active = hit-call score of the fitted dose curve at least 0.9, where 1 is the maximum; inactive = score below 0.9); conditions: HepG2 ERE cis-reporter, Attagene RNA transcript; actives raise or lower the signal
Summary of the method: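 Measuring endogenous transcription factor output, the assay doses transfected HepG2 cells for 24 hours and quantifies reporter transcripts by fluorescent RT-PCR and capillary electrophoresis, with DMSO as baseline.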

[2] = target: Estrogen receptor (Homo sapiens) (UniProt P03372); assay: ATG_ERa_TRANS: Attagene TRANS-FACTORIAL HepG2 Assay for human Estrogen Receptor alpha (ERa) (AID 2282970); conditions: HepG2 Attagene TRANS ERa GAL4 reporter, mRNA
Sequence of Estrogen receptor (Homo sapiens) (P03372 whole entry, looked up, the tested form may be a part): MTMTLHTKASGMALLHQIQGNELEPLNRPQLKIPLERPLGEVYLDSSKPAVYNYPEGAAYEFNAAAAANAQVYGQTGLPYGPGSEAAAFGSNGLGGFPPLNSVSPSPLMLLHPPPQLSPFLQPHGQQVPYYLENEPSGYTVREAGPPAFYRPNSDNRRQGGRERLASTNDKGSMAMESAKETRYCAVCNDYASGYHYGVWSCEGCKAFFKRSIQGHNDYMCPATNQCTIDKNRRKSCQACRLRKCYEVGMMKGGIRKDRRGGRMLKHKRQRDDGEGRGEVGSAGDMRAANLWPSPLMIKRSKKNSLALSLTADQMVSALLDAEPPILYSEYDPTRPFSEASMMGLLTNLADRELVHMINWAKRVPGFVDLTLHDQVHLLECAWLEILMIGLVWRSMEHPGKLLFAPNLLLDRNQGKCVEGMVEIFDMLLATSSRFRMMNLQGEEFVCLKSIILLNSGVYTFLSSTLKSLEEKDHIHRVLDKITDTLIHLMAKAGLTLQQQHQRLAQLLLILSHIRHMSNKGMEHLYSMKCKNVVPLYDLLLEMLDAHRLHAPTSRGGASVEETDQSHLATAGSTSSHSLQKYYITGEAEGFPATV
Summary of the method: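 Transactivation via ERa-Gal4 chimera in HepG2; 24 hour incubation; reporter mRNA detected by fluorescence RT-PCR and capillary electrophoresis.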

[3] = target: Bile acid receptor (Homo sapiens) (UniProt Q96RI1); assay: ATG_FXR_TRANS: Attagene TRANS-FACTORIAL HepG2 Assay for Farnesoid X Receptor (FXR) (AID 2282979); conditions: HepG2 Attagene TRANS FXR-GAL4 reporter transcription;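 also: hits raise reporter mRNA above DMSO so AC50 marks FXR activation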
Sequence of Bile acid receptor (Homo sapiens) (Q96RI1 whole entry, looked up, the tested form may be a part): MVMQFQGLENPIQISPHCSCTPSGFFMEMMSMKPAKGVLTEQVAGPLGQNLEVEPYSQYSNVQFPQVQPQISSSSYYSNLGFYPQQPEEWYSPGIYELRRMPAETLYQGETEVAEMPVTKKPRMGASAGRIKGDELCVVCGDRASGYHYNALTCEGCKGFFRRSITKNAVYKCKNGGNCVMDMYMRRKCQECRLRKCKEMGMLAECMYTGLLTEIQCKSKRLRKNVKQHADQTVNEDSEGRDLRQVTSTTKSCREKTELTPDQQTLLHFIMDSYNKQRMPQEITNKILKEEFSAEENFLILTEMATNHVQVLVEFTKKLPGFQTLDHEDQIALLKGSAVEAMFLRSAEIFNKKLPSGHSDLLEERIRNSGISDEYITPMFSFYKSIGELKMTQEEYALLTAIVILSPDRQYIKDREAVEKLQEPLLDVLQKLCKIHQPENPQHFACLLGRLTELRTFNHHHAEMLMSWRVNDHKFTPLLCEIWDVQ
Summary of the method: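 Chimeric FXR-GAL4 activity in transiently transfected human HepG2 liver cells is scored as induction of reporter mRNA after 24 h of dosing. Detection uses RT-PCR with fluorescent labelling and capillary electrophoresis, with DMSO serving as baseline.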

[4] = target: Estrogen receptor beta (Homo sapiens) (UniProt Q92731); assay: OT_ER_ERbERb_0480: Odyssey Thera (OT) 8-hour HEK293T Protein-Complementation Assay for Estrogen Receptor-beta/-beta Homodimer (AID 2283357);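 also: active means signal gain over DMSO baseline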
Sequence of Estrogen receptor beta (Homo sapiens) (Q92731 whole entry, looked up, the tested form may be a part): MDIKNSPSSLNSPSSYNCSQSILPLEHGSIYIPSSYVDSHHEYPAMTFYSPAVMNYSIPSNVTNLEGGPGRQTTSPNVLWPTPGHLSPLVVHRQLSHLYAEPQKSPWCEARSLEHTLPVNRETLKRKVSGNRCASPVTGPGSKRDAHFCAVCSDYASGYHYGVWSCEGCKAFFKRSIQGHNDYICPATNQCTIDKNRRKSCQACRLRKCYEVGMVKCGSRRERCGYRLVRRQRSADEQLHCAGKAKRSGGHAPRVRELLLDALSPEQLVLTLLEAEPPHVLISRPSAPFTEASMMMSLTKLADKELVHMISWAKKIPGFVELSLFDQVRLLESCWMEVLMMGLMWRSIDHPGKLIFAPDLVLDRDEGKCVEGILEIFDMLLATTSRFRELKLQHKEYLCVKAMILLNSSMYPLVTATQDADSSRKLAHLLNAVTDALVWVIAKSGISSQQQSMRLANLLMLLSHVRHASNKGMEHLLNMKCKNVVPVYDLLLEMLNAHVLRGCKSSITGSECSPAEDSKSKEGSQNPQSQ
Summary of the method: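 Readout: increase in mean fluorescence intensity (nucleus for agonists; nucleus plus cytoplasm for antagonists) relative to DMSO, from a reporter-fragment complementation of human ER-beta LBD homodimer in HEK293T cells dosed 8 hours.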

[5] = target: Estrogen receptor beta (Homo sapiens) (UniProt Q92731); assay: OT_ER_ERbERb_1440: Odyssey Thera (OT) 24-hour HEK293T Protein-Complementation Assay for Estrogen Receptor-beta/-beta Homodimer (AID 2283380);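 also: fluorescence gain from ER beta LBD homodimer complementation read by laser scanning cytometry; scored as signal increase over DMSO baseline for both agonists and antagonists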
Summary of the method: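 HEK293T cells stably expressing human ER-beta LBD (aa 310-547) PCA homodimer pair, dosed 24 h; formaldehyde-fixed, Draq5-stained. Readout: increase in nuclear (agonist) or nuclear plus cytoplasmic (antagonist) fluorescence intensity versus DMSO, gain-of-signal fitting.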

[6] = target: Retinoic acid receptor RXR-alpha (Homo sapiens) (UniProt P19793); assay: OT_NURR1_NURR1RXRa_0480: Odyssey Thera (OT) 8-hour HEK293T Protein Complementation Assay for Nurr1/retinoid X receptor (RXR) (AID 2283385)
Sequence of Retinoic acid receptor RXR-alpha (Homo sapiens) (P19793 whole entry, looked up, the tested form may be a part): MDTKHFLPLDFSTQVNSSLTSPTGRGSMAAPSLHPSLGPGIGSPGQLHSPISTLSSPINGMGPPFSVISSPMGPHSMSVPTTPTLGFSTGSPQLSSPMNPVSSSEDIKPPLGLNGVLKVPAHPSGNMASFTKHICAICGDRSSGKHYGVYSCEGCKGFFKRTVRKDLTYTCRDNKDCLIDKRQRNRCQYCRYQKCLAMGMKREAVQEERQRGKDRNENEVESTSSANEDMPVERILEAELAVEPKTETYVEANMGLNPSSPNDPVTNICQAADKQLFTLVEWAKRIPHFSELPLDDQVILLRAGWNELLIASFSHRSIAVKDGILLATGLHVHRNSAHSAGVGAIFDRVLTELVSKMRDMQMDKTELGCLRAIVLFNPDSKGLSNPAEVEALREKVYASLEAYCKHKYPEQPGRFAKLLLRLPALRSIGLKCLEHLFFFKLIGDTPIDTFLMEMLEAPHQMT
Summary of the method: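 Compounds are applied to HEK293T cells carrying Nurr1 and RXRα linked to reporter fragments. After 8 h, fluorescence intensity reports heterodimer formation, with DMSO as baseline.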

[7] = target: Peroxisome proliferator-activated receptor gamma (Homo sapiens) (UniProt P37231); assay: OT_PPARg_PPARgSRC1_0480: Odyssey Thera (OT) 8-hour Protein-Complementation Assay for Peroxisome Proliferator-activated Receptor Gamma / SRC-1 Co-activator (AID 2283387);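 also: nuclear to cytoplasmic split Venus YFP fluorescence ratio reporting PPARg SRC-1 interaction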
Sequence of Peroxisome proliferator-activated receptor gamma (Homo sapiens) (P37231 whole entry, looked up, the tested form may be a part): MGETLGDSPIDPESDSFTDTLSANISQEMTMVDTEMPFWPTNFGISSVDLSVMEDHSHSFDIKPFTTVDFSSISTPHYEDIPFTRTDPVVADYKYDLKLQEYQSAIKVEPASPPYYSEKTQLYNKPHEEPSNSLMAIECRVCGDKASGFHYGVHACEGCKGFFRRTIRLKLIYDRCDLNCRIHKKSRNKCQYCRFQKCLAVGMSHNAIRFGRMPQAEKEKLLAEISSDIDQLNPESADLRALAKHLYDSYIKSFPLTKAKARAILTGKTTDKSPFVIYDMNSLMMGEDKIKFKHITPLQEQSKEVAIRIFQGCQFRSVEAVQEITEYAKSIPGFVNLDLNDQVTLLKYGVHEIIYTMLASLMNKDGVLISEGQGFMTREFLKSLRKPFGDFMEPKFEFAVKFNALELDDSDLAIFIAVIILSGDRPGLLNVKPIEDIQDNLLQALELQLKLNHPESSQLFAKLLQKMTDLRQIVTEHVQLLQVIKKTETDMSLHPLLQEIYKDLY
Summary of the method: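 Read-out: 488 nm N/C fluorescence ratio from complemented Venus YFP fragments, ≥350 cells per image, gain-of-signal fitted against DMSO baseline. Fusions of PPARg/SRC-1 with IFP1/IFP2 expressed transiently in HEK293T; compounds applied 8 h.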

[8] = target: Peroxisome proliferator-activated receptor gamma (Homo sapiens) (UniProt P37231); assay: OT_PPARg_PPARgSRC1_1440: Odyssey Thera (OT) 24-hour Protein-Complementation Assay for Peroxisome Proliferator-activated Receptor Gamma/ SRC-1 Co-activator (AID 2283388);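 also: nuclear to cytoplasmic ratio of reconstituted Venus YFP fluorescence in fixed imaged cells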
Summary of the method: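 Transient HEK293T, YFP fragments 1-158/159-239 (mutant IFP1/IFP2) fused to PPARg/SRC-1; 24 h dosing; fix 4% formaldehyde, Draq5; Opera imaging 488/635 nm; N/C ratio, gain vs DMSO.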

[9] = ACEA_AR_agonist_AUC_viability: ACEA Biosciences xCELLigence Real-Time Cell Analysis on Androgen Receptor Agonism for Viability (AID 2283775)
Summary of the method: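 Read-out is area under the impedance curve at 80 h post-dose in 22Rv1 cells, with DMSO as baseline and signal loss taken as reduced viability. Compounds ran in duplicate from 100 uM final.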

[10] = ACEA_AR_antagonist_AUC_viability: ACEA Biosciences xCELLigence Real-Time Cell Analysis on Androgen Receptor Antagonism for Viability (AID 2283776);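 also: 22Rv1 human prostate cancer cells growing on impedance electrode plates; area under impedance growth curve at 80 h after dosing as viability; hits lower the growth signal relative to DMSO meaning cytotoxicity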
Summary of the method: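 Real-time electrical impedance tracks 22Rv1 proliferation after continuous compound exposure (top 100 uM final, 1:4 steps, 8 concentrations). The 80 h area-under-curve serves as the cytotoxicity readout relative to DMSO.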

[11] = target: Retinoic acid receptor RXR-alpha (Homo sapiens) (UniProt P19793); assay: ATG_RXRa_TRANS: Attagene TRANS-FACTORIAL HepG2 Assay for human Retinoid X Receptor alpha (RXRa) (AID 2283012)
Summary of the method: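 Cells (HepG2) carried transiently transfected GAL4-responsive reporter units. Following a 24 h chemical incubation, reporter mRNA induction was read via RT-PCR fragment analysis; DMSO served as negative control and baseline.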

[12] = target: human Vitamin D Receptor (VDR), VDR (gene 7421) (UniProt P11473); assay: ATG_VDR_TRANS: Attagene TRANS-FACTORIAL HepG2 Assay for human Vitamin D Receptor (VDR) (AID 2283022)
Sequence of human Vitamin D Receptor (VDR), VDR (gene 7421) (P11473 whole entry, looked up, the tested form may be a part): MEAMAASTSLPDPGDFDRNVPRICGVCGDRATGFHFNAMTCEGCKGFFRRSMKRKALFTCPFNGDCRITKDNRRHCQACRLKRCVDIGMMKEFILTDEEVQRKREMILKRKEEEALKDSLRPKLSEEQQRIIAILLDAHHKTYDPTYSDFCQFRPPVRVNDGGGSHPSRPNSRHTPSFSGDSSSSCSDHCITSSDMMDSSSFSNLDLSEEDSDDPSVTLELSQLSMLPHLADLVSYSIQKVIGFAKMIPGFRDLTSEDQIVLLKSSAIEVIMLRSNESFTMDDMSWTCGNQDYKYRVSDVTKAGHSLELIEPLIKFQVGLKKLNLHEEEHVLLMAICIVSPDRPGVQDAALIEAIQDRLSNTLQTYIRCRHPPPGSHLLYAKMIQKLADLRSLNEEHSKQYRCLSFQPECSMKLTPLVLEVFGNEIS
Summary of the method: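 Fluorescence of labelled reporter cDNA fragments, resolved by capillary electrophoresis, gives mRNA induction after 24 h treatment of HepG2 cells carrying transfected Gal4-fusion reporter units. Activity is fitted in the positive direction with DMSO as baseline.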

[13] = CCTE_Harrill_HTTr_CellCount_MCF7: CCTE's Cell Proliferation Assessment for the High-Throughput Transcriptomics (HTTr) Platform, Harrill Lab (AID 2284012);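 also: count of Hoechst-stained nuclei per well by high-content imaging in MCF-7 cells; cells exposed to compound for six hours; intended direction is loss of nuclei count meaning fewer cells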
Summary of the method: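 Nuclei counting (Hoechst, high content imaging) in MCF-7 after a 6 h treatment at eight concentrations. Activity fitted bidirectionally, DMSO as negative control.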

[14] = target: Steroid hormone receptor ERR1 (Homo sapiens) (UniProt P11474); assay: ATG_ERRa_TRANS: Attagene TRANS-FACTORIAL HepG2 Assay for human Estrogen-Related Receptor alpha (ERRa) (AID 2282971); conditions: HepG2 Attagene TRANS reporter, ERRa transactivation
Sequence of Steroid hormone receptor ERR1 (Homo sapiens) (P11474 whole entry, looked up, the tested form may be a part): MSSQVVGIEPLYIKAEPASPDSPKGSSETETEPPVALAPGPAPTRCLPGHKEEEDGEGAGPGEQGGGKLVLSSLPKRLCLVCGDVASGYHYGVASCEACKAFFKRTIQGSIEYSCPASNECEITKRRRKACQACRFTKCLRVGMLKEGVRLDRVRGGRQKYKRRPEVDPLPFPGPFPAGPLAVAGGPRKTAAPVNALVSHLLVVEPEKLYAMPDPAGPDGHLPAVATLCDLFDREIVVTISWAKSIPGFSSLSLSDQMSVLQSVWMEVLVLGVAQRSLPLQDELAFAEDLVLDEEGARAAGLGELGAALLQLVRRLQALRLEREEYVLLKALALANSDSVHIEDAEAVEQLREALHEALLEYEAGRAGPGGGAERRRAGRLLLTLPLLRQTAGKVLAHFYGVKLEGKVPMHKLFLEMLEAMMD
Summary of the method: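 HepG2 cells were transiently transfected with multiple GAL4-UAS reporter units, then dosed with compound for 24 h. Total RNA was reverse-transcribed, reporter cDNA PCR-amplified and fluorescently labelled, and fragments resolved by capillary electrophoresis; induction was compared with DMSO.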

[15] = target: Estrogen-related receptor gamma (Homo sapiens) (UniProt P62508); assay: ATG_ERRg_TRANS: Attagene TRANS-FACTORIAL HepG2 Assay for human Estrogen-Related Receptor gamma (ERRg) (AID 2282977); conditions: HepG2 Attagene TRANS reporter, ERRg transactivation;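 also: hits increase reporter signal over DMSO so potencies reflect activators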
Sequence of Estrogen-related receptor gamma (Homo sapiens) (P62508 whole entry, looked up, the tested form may be a part): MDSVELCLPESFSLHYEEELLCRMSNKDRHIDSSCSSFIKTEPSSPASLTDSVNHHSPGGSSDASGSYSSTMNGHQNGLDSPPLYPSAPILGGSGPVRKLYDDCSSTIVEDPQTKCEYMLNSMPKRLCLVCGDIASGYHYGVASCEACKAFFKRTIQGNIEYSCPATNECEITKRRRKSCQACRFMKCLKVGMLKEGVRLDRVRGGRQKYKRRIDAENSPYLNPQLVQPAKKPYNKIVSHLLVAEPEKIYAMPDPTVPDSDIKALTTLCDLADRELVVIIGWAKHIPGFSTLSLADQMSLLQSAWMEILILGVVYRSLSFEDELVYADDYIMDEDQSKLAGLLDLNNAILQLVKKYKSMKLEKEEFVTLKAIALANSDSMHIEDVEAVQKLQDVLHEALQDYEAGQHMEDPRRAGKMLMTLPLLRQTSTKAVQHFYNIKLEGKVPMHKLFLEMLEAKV
Summary of the method: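 Transient HepG2 transfectants, 24 h compound exposure, GAL4-UAS reporter mRNA by RT-PCR/6-FAM labelling/capillary electrophoresis; positive direction vs DMSO.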

[16] = BSK_3C_TissueFactor: BioMAP Diversity Plus: 3C Assay for Tissue Factor Biomarker Activity (AID 2282997; active = hit-call score of the fitted dose curve at least 0.9, where 1 is the maximum; inactive = score below 0.9); conditions: BioMAP 3C HUVEC, tissue factor biomarker readout; actives raise or lower the signal
Summary of the method: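 Values derive from bidirectional curve fitting against DMSO of Tissue Factor ELISA signals, taken 24 h after dosing primary human umbilical vein endothelial cells.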

[17] = BSK_3C_uPAR: BioMAP Diversity Plus: 3C Assay for Urokinase-type plasminogen activator receptor (uPAR) Biomarker Activity (AID 2282998; active = hit-call score of the fitted dose curve at least 0.9, where 1 is the maximum; inactive = score below 0.9); conditions: BioMAP 3C HUVEC, uPAR biomarker ELISA; actives raise or lower the signal
Summary of the method: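 Readout: ELISA for surface uPAR. System: human umbilical vein endothelial primary cells, 24 h after chemical exposure. Analysis: bidirectional fit, DMSO baseline.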

[18] = BSK_4H_Eotaxin3: BioMAP Diversity Plus: 4H Assay for Eotaxin 3 Biomarker Activity (AID 2283000; active = hit-call score of the fitted dose curve at least 0.9, where 1 is the maximum; inactive = score below 0.9); conditions: primary human endothelial cells (HUVEC); actives raise or lower the signal
Summary of the method: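 Endothelial primary cells (human umbilical vein) exposed to compound for 24 h. ELISA detection of Eotaxin-3.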

[19] = read-out: Interleukin-1 alpha (IL1a), IL1A (gene 3552); assay: BSK_BE3C_IL1a: BioMAP Diversity Plus: BE3C Assay for Interleukin-1 alpha (IL1a) Biomarker Activity (AID 2283016; active = hit-call score of the fitted dose curve at least 0.9, where 1 is the maximum; inactive = score below 0.9); conditions: primary human bronchial epithelial cells; actives raise or lower the signal
Summary of the method: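 Cultures of primary human bronchial epithelial cells receive test chemical. After 24 h, IL-1a is quantified by ELISA, while parallel wells are fixed in TCA and SRB-stained for total protein. Changes in either direction are fitted relative to DMSO.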

[20] = read-out: Monokine induced gamma interferon (MIG), CXCL9 (gene 4283); assay: BSK_3C_MIG: BioMAP Diversity Plus: 3C Assay for Monokine induced gamma interferon (MIG) Biomarker Activity (AID 2283021; active = hit-call score of the fitted dose curve at least 0.9, where 1 is the maximum; inactive = score below 0.9;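 as to AC50: MIG protein level measured by immunoassay in the treated endothelial cultures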); conditions: primary human endothelial cells (HUVEC); actives raise or lower the signal
Summary of the method: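 After 24 h of treatment, human umbilical vein endothelial cultures (3C system) had their MIG biomarker level determined by ELISA, with DMSO serving as negative control.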

Measured: AC50

CSc1nc(N=[N+]=[N-])nc(NC(C)C)n1
inactive: [1] | [2]

COc1cc(OC)nc(Oc2cccc(Oc3nc(OC)cc(OC)n3)c2C(=O)O)n1
inactive: [3] | [4] | [5] | [6] | [7] | [8] | [9] | [10]

CC(=O)C=Cc1ccccc1
active: [6] 1.12 µM
inactive: [11] | [12] | [4] | [5] | [7] | [8] | [13]

CCNCC
inactive: [14] | [15] | [11]

CNC(=N[N+](=O)[O-])NCC1CCOC1 (stereo not drawn)
inactive: [3] | [4] | [5] | [6] | [9] | [10]

N#Cc1cc(I)c(O)c(I)c1
inactive: [14] | [15] | [11]

CC(Cc1ccc(C(C)(C)C)cc1)CN1C[C@@H](C)O[C@@H](C)C1 (stereo partly drawn)
active: [6] 66.8 µM
inactive: [14] | [15] | [3] | [4] | [5] | [7] | [8] | [9] | [10]

CC(C)CCCCCCCOC(=O)c1ccccc1C(=O)OCCCCCCCC(C)C
inactive: [15] | [3] | [16] | [17] | [18] | [11] | [19] | [20] | [13]

O=P(O)(Oc1ccccc1)Oc1ccccc1
inactive: [1] | [2] | [3] | [4] | [5] | [7] | [8]

CCCCCc1cc(O)cc(O)c1
inactive: [3]

CCC(C)c1cc([N+](=O)[O-])cc([N+](=O)[O-])c1OC(=O)C=C(C)C (stereo not drawn)
inactive: [11]
active: [16] 9.89 µM | [17] 7.18 µM | [18] 6.83 µM | [19] 20.9 µM | [20] 35.3 µM

C#CC1(O)CCCCC1
inactive: [14] | [15]

Nc1ccc([N+](=O)[O-])cc1N
inactive: [14] | [15]

O=S(=O)(O)O
inactive: [11] | [13]

CC(C)(C)C(O)C(Oc1ccc(-c2ccccc2)cc1)n1cncn1 (stereo not drawn)
inactive: [1] | [2] | [3] | [16] | [11] | [19] | [20] | [13]
active: [17] 32.2 µM | [18] 32.3 µM

CCc1cc(C)cc(CC)c1-c1c(OC(=O)C(C)(C)C)n2n(c1=O)CCOCC2
active: [17] 4 µM | [18] 20 µM
inactive: [1] | [16] | [19] | [20]

Nc1ccccc1C(=O)Oc1ccc2ccccc2c1
active: [1] 18.1 µM | [2] 12.8 µM | [11] 152 µM

C[C@]12CCC(=O)C(O)=C1CC[C@@H]1[C@@H]2CC[C@]2(C)C(=O)CC[C@@H]12
active: [1] 16.8 µM | [2] 9.42 µM
inactive: [11] | [12] | [13]

[N-]=[N+]=CC(=O)OC[C@H](N)C(=O)O
inactive: [12] | [13]

Nc1ccc(-c2ccc(N)c(N)c2)cc1N
active: [16] 5.26 µM
inactive: [3] | [17] | [18] | [19] | [20]

CCCCOP(=O)(O)OCCCC
inactive: [1] | [2] | [3]

O=C1C(Cl)=C(Cl)C(=O)C(Cl)=C1Cl
active: [16] 7 µM | [17] 9.52 µM | [18] 15 µM | [19] 30.5 µM | [20] 29.2 µM
inactive: [1] | [2] | [15] | [3] | [11] | [12] | [13]

COC(=O)COc1ccc(Cl)cc1Cl
inactive: [14] | [15] | [11]

Nc1c(Cl)c(Cl)c(Cl)c(Cl)c1Cl
inactive: [12]

CCc1cccc(C)c1N(C(=O)CCl)[C@@H](C)COC
inactive: [12] | [4] | [5] | [6] | [7] | [8] | [9] | [10] | [13]

CC(C)(C)C(=O)CCl
inactive: [1] | [2] | [14] | [15] | [17] | [11] | [19] | [20] | [13]
active: [16] 20 µM | [18] 20 µM

CC(C)(O)C#N
inactive: [4] | [5] | [6] | [7] | [8] | [9] | [10] | [13]
